The test system of experiment [1] is PRMT1 (protein arginine N-methyltransferase 1). Put plainly: small molecules binding arginine methyltransferase PRMT1 – biochemical, small-molecule microarray, 635 nm fluorescence, primary screen (AID 1088).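 Also: binding of Prmt1 protein to compounds spotted on small-molecule microarray slides.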 Conditions: higher = more signal.
A short description of experiment [2]: growth effects on S. cerevisiae YJM789 – YJM789 clinical isolate, OD600, 24 h, basal, primary screen (AID 1089).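 Also: growth of clinical yeast isolate S. cerevisiae YJM 789 seeded 1000 cells per well; test concentration not given here.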 The settings on record: higher = more signal, called active from +8 up or from −8 down.
A short description of experiment [3]: S. pombe growth modifiers, basal conditions – strain 972, OD600, 24 h, no modulator, primary screen (AID 1090).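 Also: basal condition with compound alone and no growth modifier present; test concentration not given here.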 The settings on record: S. pombe 972 growth, higher = more signal, called active from +8 up or from −8 down.
Experiment [4] can be described thus: budding yeast growth modifiers under rapamycin – strain BY4716, OD600, 96 h, primary screen (AID 1091). Also: test concentration not given here. Conditions: S. cerevisiae BY4716 + rapamycin, higher = more signal, called active from +8 up or from −8 down.
Experiment [5] concerns the target Torsin-1A-interacting protein 2 (Homo sapiens) (UniProt Q8NFQ8). Put plainly: small molecules binding lysate-expressed LULL1 – cell lysate, human LULL1 lysate, 635/667 nm fluorescence, primary screen (AID 1092).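 Also: probe is lysate of COS7 cells overexpressing human LULL1; score merges per-feature 667 nm fluorescence with signal-to-noise.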 The settings on record: small-molecule microarray, hLULL1 lysate binding, 635 nm fluorescence; higher = more signal.
Experiment [6] is described as follows: optical density change of DRC41 E. coli – strain DRC41, OD650, 24 h, E. coli filamentation project, primary screen (AID 1093).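 Also: MC1000 strain lacking acrAB efflux and sulA so SOS filamentation is blocked; test concentration not given here.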 The settings on record: E. coli DRC41 growth, higher = more signal, called active from +8 up or from −8 down.
A short description of experiment [7]: probe aLefty2 binding to arrayed compounds – biochemical, biotinylated probe, 635/667 nm fluorescence, primary screen (AID 1094).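 Also: score merges spot fluorescence near 667 nm with spot signal-to-noise ratio.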 The settings on record: small-molecule microarray, higher = more signal.
Experiment [8] relates to Noggin (protein binding on small-molecule microarray). Put plainly: small molecules binding Noggin protein – biochemical, 635/667 nm fluorescence, primary screen (AID 1095).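 Also: score merges 667 nm feature fluorescence with signal to noise over triplicate slides.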 Conditions: 635 nm fluorescence, higher = more signal.
Experiment [9] has as its target Neurogenic locus notch homolog protein 3 (Homo sapiens) (UniProt Q9UM47). The experiment in a line: small molecules binding NOTCH3 protein – biochemical, 635/667 nm fluorescence, primary screen (AID 1096). The settings on record: small-molecule microarray, 635 nm fluorescence, higher = more signal.
Experiment [10] in a line: probe aEGFR binding to arrayed compounds – biochemical, biotinylated probe, 635/667 nm fluorescence, primary screen (AID 1097).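 Also: probe is a biotinylated anti-EGFR antibody binding compounds printed on slides; score combines fluorescence near 667 nm and signal to noise of each spot.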 Conditions: small-molecule microarray, higher = more signal.
Experiment [11] deals with Plasmodium falciparum Sir2 (PF13_0152, Sir2A). The experiment in a line: Plasmodium falciparum Sir2A binding compounds – biochemical, small-molecule microarray, 635 nm fluorescence, primary screen (AID 1098).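 Also: score merges spot fluorescence intensity with its signal-to-noise ratio.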 Conditions: fluorescence 635 nm, higher = more signal.
A short description of experiment [12]: probe aDKK1 binding to arrayed compounds – biochemical, biotinylated probe, 635/667 nm fluorescence, primary screen (AID 1099).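 Also: score merges 667nm spot fluorescence with signal to noise across triplicate slides; reference of the scale not given here.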 The settings on record: small-molecule microarray, higher = more signal.
Experiment [13] in a line: probe aCHRDL2 binding to arrayed compounds – biochemical, biotinylated probe, 635/667 nm fluorescence, primary screen (AID 1100). The settings on record: small-molecule microarray, higher = more signal.
The nature of experiment [14]: change in splice reporter luminescence, either direction, cell-based, HEK293, spliceosome inhibition project, primary screen (AID 1101).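 Also: HEK293 cells carrying a splicing-competent luciferase reporter gene; test concentration not given here.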 Conditions: HEK293 splicing luciferase reporter, 24 h, higher = more signal, called active from +8 up or from −8 down.
The target in experiment [15] is Fibroblast growth factor 10 (Homo sapiens) (UniProt O15520). Put plainly: compounds binding fibroblast growth factor 10 – biochemical, small-molecule microarray, 635 nm fluorescence, primary screen (AID 1102). The settings on record: FGF10 binding, fluorescence 635 nm, higher = more signal.
Sequence of Fibroblast growth factor 10 (Homo sapiens) (O15520 whole entry, looked up): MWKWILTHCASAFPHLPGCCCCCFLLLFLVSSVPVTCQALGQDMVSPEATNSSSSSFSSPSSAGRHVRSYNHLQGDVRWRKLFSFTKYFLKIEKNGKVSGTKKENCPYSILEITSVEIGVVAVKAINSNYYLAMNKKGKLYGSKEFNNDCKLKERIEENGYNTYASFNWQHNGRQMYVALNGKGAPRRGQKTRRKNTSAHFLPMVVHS
The subject of experiment [16] is glycogen synthase kinase-3 (GSK3A per assay name; protocol says GSK3B). Put plainly: compounds binding glycogen synthase kinase-3 – biochemical, small-molecule microarray, 635 nm fluorescence, GSK3A, primary screen (AID 1103). Also: the record names both GSK3A and GSK3B. Conditions: fluorescence 635 nm, higher = more signal.
Experiment [17] addresses Epidermal growth factor receptor (Homo sapiens) (UniProt P00533). Put plainly: compounds binding epidermal growth factor receptor – biochemical, small-molecule microarray, 635 nm fluorescence, primary screen (AID 1104).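 Also: score merges 667 nm emission intensity with spot signal to noise over triplicate slides.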 Conditions: EGFR binding, higher = more signal.
For experiment [18], the target named is Follistatin-related protein 3 (Homo sapiens) (UniProt O95633). The experiment in a line: compounds binding follistatin-related protein 3 – biochemical, small-molecule microarray, 635 nm fluorescence, primary screen (AID 1105).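 Also: score merges emission near 667 nm and signal to noise per printed spot across three slides.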 The settings on record: FSTL3 binding, higher = more signal.
Sequence of Follistatin-related protein 3 (Homo sapiens) (O95633 whole entry, looked up): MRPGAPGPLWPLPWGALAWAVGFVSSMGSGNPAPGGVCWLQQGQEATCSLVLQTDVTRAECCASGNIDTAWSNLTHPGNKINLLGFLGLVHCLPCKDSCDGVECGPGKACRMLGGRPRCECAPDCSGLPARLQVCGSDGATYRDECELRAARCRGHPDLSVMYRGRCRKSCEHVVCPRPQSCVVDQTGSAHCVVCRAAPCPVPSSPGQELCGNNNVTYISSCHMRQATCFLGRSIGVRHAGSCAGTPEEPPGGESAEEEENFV
The target of experiment [19] is Dickkopf-related protein 1 (Homo sapiens) (UniProt O94907). The experiment in a line: small molecules binding DKK1 protein – biochemical, small-molecule microarray, 635 nm fluorescence scan, primary screen (AID 1106).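 Also: score merges emission near 667 nm with signal to noise over three replicate slides.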 Conditions: higher = more signal.
Sequence of Dickkopf-related protein 1 (Homo sapiens) (O94907 whole entry, looked up): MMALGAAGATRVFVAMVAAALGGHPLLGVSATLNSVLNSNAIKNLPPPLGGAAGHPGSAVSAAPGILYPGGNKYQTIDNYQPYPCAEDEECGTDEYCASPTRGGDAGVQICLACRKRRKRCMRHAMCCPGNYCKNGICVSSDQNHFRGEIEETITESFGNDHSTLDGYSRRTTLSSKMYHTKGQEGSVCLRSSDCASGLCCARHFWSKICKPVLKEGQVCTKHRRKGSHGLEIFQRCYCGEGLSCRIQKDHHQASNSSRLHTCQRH
Experiment [20] has as its system Inhibin beta A chain (activin A). Put plainly: small molecules binding activin A – biochemical, small-molecule microarray, 635 nm fluorescence scan, primary screen (AID 1107).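 Also: mouse activin A protein probed at 4.33 µg/mL on printed slides; score merges bound-protein fluorescence near 667 nm with spot signal-to-noise.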 Conditions: INHBA, higher = more signal.

Active and inactive are the calls of the source.

Sequence of Epidermal growth factor receptor (Homo sapiens) (P00533 whole entry, looked up): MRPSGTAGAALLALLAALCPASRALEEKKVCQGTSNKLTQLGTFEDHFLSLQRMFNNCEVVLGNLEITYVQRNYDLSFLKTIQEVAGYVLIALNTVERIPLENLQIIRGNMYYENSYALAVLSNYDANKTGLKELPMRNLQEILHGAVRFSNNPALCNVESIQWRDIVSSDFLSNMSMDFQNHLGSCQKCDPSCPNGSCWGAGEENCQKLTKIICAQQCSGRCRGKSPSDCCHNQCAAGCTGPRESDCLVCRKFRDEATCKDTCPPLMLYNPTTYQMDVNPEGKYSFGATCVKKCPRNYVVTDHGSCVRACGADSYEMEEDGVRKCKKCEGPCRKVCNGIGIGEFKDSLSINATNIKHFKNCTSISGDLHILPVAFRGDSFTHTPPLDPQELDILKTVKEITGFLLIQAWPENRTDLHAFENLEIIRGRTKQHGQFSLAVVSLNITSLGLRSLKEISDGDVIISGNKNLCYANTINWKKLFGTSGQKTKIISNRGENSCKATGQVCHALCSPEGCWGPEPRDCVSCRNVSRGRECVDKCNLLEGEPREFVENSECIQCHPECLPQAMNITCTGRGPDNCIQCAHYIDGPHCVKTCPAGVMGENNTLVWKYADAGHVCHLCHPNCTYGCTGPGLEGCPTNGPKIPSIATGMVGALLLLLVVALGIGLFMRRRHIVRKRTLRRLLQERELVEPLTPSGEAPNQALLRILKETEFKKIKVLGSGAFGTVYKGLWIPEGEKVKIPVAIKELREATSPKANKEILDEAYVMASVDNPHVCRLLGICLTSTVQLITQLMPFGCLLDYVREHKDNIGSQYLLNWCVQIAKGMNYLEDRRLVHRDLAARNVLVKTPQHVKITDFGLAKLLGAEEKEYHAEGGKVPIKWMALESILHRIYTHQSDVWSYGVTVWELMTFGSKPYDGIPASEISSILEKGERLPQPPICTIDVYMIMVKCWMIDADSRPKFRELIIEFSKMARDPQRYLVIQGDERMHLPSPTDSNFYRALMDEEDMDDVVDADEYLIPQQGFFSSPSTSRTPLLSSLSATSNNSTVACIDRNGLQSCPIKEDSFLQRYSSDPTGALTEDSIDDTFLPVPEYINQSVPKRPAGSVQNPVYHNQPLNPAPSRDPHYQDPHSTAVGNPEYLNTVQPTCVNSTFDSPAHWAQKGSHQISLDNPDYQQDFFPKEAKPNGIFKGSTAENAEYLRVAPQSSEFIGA
Sequence of Neurogenic locus notch homolog protein 3 (Homo sapiens) (Q9UM47 whole entry, looked up): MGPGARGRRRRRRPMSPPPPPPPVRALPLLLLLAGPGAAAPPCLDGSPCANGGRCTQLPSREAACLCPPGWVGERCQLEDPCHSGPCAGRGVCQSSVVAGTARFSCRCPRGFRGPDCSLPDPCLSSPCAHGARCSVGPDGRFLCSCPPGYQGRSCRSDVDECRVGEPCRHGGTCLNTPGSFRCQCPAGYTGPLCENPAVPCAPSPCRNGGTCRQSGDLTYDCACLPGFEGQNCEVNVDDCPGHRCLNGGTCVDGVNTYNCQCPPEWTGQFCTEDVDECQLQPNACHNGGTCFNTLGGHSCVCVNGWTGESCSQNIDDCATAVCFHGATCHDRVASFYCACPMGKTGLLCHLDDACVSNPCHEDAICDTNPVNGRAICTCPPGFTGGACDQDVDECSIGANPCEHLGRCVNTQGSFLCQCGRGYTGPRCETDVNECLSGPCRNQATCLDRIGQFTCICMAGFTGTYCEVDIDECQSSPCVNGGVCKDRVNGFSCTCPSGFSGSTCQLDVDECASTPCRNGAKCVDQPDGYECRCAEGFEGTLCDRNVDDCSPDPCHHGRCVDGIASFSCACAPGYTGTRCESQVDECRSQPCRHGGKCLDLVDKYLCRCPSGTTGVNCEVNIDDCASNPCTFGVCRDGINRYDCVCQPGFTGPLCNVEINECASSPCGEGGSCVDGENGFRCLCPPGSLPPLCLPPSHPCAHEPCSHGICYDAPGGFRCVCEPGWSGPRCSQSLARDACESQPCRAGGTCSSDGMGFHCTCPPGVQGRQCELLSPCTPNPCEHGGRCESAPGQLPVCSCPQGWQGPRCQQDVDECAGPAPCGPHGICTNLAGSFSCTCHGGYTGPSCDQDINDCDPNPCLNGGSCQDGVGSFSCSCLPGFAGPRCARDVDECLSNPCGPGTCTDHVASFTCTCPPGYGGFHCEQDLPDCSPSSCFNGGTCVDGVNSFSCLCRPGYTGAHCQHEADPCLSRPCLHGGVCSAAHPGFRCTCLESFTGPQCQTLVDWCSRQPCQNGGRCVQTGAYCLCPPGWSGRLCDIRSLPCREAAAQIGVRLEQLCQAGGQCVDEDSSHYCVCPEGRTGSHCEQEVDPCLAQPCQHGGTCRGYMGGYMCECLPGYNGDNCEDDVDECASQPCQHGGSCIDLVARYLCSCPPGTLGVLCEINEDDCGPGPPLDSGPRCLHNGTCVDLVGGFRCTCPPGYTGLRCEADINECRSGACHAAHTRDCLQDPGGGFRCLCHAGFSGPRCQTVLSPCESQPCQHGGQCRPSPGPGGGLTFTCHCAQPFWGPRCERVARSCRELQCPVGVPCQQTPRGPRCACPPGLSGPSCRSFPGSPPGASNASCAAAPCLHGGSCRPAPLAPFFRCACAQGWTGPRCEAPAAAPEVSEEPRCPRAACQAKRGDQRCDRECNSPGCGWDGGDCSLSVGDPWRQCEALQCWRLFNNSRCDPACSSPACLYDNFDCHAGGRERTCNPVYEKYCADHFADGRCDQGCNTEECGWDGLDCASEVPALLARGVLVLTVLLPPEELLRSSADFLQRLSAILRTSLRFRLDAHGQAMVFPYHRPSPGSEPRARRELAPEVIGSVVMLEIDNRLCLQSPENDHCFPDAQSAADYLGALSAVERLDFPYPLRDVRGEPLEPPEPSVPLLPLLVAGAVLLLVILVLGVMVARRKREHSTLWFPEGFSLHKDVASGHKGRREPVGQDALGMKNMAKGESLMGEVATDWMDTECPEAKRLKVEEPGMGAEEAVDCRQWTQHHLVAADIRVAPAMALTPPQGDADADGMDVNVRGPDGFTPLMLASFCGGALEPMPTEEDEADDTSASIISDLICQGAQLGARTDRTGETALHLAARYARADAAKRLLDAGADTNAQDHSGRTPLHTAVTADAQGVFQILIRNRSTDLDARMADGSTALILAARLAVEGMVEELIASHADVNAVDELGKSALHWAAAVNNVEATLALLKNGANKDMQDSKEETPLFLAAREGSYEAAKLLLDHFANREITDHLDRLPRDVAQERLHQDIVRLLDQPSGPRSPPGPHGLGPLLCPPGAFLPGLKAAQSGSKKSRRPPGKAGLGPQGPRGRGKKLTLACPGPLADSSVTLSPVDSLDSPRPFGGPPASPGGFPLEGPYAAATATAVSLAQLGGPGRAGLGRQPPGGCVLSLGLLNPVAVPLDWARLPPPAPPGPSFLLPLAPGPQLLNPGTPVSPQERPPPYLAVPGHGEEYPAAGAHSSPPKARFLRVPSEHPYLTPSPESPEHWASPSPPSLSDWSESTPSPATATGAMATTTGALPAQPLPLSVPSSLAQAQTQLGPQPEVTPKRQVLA
Sequence of Torsin-1A-interacting protein 2 (Homo sapiens) (Q8NFQ8 whole entry, looked up): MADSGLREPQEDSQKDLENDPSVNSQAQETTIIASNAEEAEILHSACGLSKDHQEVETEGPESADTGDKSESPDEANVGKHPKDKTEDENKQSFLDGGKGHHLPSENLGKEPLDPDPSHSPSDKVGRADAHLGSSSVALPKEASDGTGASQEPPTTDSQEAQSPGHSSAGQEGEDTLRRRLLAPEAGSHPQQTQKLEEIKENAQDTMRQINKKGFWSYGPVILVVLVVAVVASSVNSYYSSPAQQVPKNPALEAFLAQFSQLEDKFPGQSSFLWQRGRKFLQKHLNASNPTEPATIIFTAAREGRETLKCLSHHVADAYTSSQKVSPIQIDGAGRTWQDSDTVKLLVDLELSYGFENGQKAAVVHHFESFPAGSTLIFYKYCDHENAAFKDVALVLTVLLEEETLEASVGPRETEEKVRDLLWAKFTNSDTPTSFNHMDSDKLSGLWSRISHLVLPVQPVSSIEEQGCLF

Regarding `Cc1ccc(S[C@]2(C(=O)NC(C)C)CC(=O)N(Cc3cc(C(F)(F)F)cc(C(F)(F)F)c3)[C@@H]2c2ccc(CO)cc2I)cc1`, the composite z-score was 1.26 in experiment [1]; 2.04 in experiment [5]; -0.0544 in [7]; -0.147 in experiment [8]; -0.513 in experiment [9]; -0.317 in experiment [10]. Moreover, the composite z-score in [11] was -0.602; in experiment [12] it was 0.0628; in experiment [13], 0.892; in experiment [15], -0.816; in [16], -0.504; in experiment [17] it was -1.36. The composite z-score in experiment [18] was -0.923; in experiment [19], -1.27; in [20] it was -0.748. Also, the z-score in [2] was -0.698 (inactive); in [3] it was -2.47 (inactive); in experiment [4], 1.2 (inactive); in [6], 0.715 (inactive); in experiment [14] it was -0.181 (inactive).

For `C=C[C@H](OC)[C@@H](OC(=O)Nc1ccc(SC)cc1)c1ccc(OC)c(O)c1`, the composite z-score is 0.0672 in experiment [1]; -0.023 in experiment [5]; -0.0986 in experiment [7]; -0.878 in experiment [8]; -0.321 in experiment [9]; -0.338 in experiment [10]. Also, the composite z-score was 0.0729 in experiment [11]; -0.276 in experiment [12]; 0.241 in experiment [13]; -0.337 in experiment [15]; -0.392 in experiment [16]; -0.915 in experiment [17]. The composite z-score in experiment [18] is -1.4; in experiment [19] it was -0.559; in experiment [20], -0.778. The z-score is -0.55 (inactive) in [2]; -0.965 (inactive) in [3]; -0.44 (inactive) in experiment [4]; 2.04 (inactive) in experiment [6]; -1.84 (inactive) in experiment [14].

For the molecule `C[C@]1(C(=O)NCCN2CCOCC2)c2ccccc2C(=O)N(Cc2ccccc2)[C@H]1c1ccc(CO)cc1`, the composite z-score in experiment [1] was -0.804; in experiment [5] it was 2.99; in experiment [7], -0.0539; in [8], -0.54; in [9], -0.911; in experiment [10], -0.23. The composite z-score in experiment [11] was 1.59; in experiment [12], -0.082; in experiment [13], 0.606; in [15] it was -0.632; in [16], -0.748; in experiment [17] it was -0.491. The composite z-score in experiment [18] was -0.824; in experiment [19] it was -0.396; in [20], 0.519. Besides, the z-score is 0.364 (inactive) in [2]; -0.304 (inactive) in experiment [3]; -0.877 (inactive) in experiment [4]; 0.0355 (inactive) in [6]; -0.675 (inactive) in [14].

`C=CCN1C(=O)[C@@]2(O[C@@H](CCn3cc([C@H](O)c4ccccc4)nn3)[C@H]([Si](C)(C)c3ccc(OC)cc3)[C@H]2C)c2cc(N3CCOC3=O)ccc21`: the composite z-score is 1.15 in [1]; 1.8 in [5]; -0.0463 in experiment [7]; -0.0328 in experiment [8]; 0.131 in [9]; -0.121 in experiment [10]. Moreover, the composite z-score was -0.412 in experiment [11]; 0.16 in [12]; 0.338 in experiment [13]; 0.0752 in experiment [15]; 0.472 in [16]; 0.135 in experiment [17]. Further, the composite z-score in experiment [18] was -0.0856; in experiment [19], 0.216; in experiment [20] it was 0.392. The z-score is -1.26 (inactive) in experiment [2]; -1.88 (inactive) in experiment [3]; -0.723 (inactive) in experiment [4]; 2.19 (inactive) in experiment [6]; -2.62 (inactive) in experiment [14].

Consider `CCCC=C(CCC)[C@@H](NS(=O)(=O)c1cccc(C(F)(F)F)c1)c1ccc(C(=O)OC)cc1`, for which the composite z-score was determined as 0.133 in [1]; 0.468 in [5]; 1.06 in [7]; 1.3 in experiment [8]; 0.0083 in [9]; 0.912 in experiment [10]. For the same molecule, the composite z-score in [11] is 0.935; in [12], 1.55; in experiment [13], 1.06; in [15], -0.67; in experiment [16] it was 0.37; in experiment [17], -1.1. The results for the composite z-score in experiment [18], in experiment [19] and in experiment [20] were -0.271, -0.553 and -0.507, respectively. Besides, the z-score is 0.483 (inactive) in [2]; 0.441 (inactive) in experiment [3]; -0.182 (inactive) in experiment [4]; -0.228 (inactive) in experiment [6]; -0.489 (inactive) in experiment [14].

The record behind these values is PubChem BioAssay.
